DT40 TDP1 CPT: DT40-hTDP1 cell growth loss with CPT. chicken DT40 Tdp1-/-;hTDP1 cells + 20 nM CPT, ATP luminescence, 48 h. Potency, µM (titrated, usually from 46.2 µM), inactives show at the highest dose activity change, negative = growth inhibition, hits mostly inhibitors. 12% of 420,000 active. AID 686979; also: % is scaled to controls: 0 for no effect and ±100 for the full control effect; nearly all actives have a fitted effect of over 55% in size
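Chicken DT40 Tdp1-/- cells complemented with human TDP1, 400 cells/well, exposed to compounds plus 20 nM camptothecin for at least 48 h at 37 C; viability read as ATP content by CellTiter-Glo luminescence.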
TDP1 block: inhibitors of human tyrosyl-DNA phosphodiesterase TDP1; Q9NUW8; recombinant TDP1, AlphaScreen DNA substrate cleavage; Potency, µM (series often up to 130 µM), without a hit: at the highest dose activity change, negative = inhibition, most hits filed as inhibitors; 0.28% of 350,000 active; AID 485290; also: % is scaled to controls: 0 for no effect and ±100 for the full control effect; nearly all actives have a fitted effect of over 40% in size
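Recombinant E. coli-expressed Tdp1 (1 nM) preincubated with compound 15 min at RT, then 5'-biotin/3'-phosphotyrosine-FITC DNA substrate (15 nM) added for 5 min. AlphaScreen beads (10 ug/ml) added, 10 min RT; tyrosine-FITC cleavage read as signal loss.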
ClpP mod: qHTS Assay for Activators of ClpP. 1.9% of 340,000 active. Potency, µM (top dose mostly 57.5 µM), without a hit: at the top dose activity change, negative = active. ATP-dependent Clp protease proteolytic subunit (Bacillus subtilis (strain 168)), P80244. purified B. subtilis ClpP, FRET peptide cleavage, 20 min. AID 651965, 2013; active = well fitted falling curve with a large enough effect; inconclusive = small, poorly fitted or top-dose-only effect; inactive = no such curve, though single readings can be large or run the other way; also: the source files actives as falling curves though it sought activators and does not explain the sign; nearly all actives have a fitted effect of over 65% in size
Target sequence (P80244 whole entry, looked up): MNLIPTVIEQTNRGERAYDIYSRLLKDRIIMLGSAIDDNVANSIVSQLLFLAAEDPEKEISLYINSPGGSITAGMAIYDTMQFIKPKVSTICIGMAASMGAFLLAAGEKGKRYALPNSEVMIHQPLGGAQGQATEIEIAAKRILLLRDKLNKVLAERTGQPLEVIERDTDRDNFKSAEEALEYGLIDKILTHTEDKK
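Buffer: 100 mM Tris/HCl pH8, 100 mM KCl, 0.05% low protease BSA, 2.5% glycerol, 0.01% Tween-20. ClpP 10 microg/mL final; 20 min RT; delta FRET normalized to ADEP and DMSO controls.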
TDP1 cell noCPT: qHTS for Inhibitors of human tyrosyl-DNA phosphodiesterase 1 (TDP1): qHTS in cells in absence of CPT | 15% of 420,000 active | DT40 Tdp1-/- hTDP1 cells, no CPT, ATP luminescence, 48 h | AID 686978, 2013 | Potency, µM (series often up to 46.2 µM), inactives show at the top dose activity change, negative = growth inhibition, hits mostly inhibitors; also: % is scaled to controls: 0 for no effect and ±100 for the full control effect; nearly all actives have a fitted effect of over 55% in size
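Cells were dispensed at 400 per well, compounds added by pin tool, plates incubated ≥48 hr at 37 °C, then CellTiter-Glo added for 30 min at room temperature before luminescence reading. Line: DT40 Tdp1-/- complemented with hTDP1; camptothecin omitted.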
* marks the source's active call; other numbers are inactive results; ? = inconclusive; . = no result given; [ ] = dose if it differs, or a comment. Shown are actives, neighbours in structure and some others; about 17% of the full set was active somewhere. Unless noted, calls follow the shape of the dose curve; as a rule, active = well fitted curve in the direction sought with a large enough effect; inconclusive = small, poorly fitted or top-dose-only effect, or another doubt; inactive = no such curve, though single readings can be large; an effect the other way counts as inactive or inconclusive. Potency is read from the fitted curve at half-maximal effect.

SMILES | DT40 TDP1 CPT | TDP1 block | ClpP mod | TDP1 cell noCPT
Cc1c(C)n(C)c2ccc(C(=O)NCCCN3CCN(c4ccccc4F)CC3)cc12 | 9.2µM* | 16% | -19% | ?
O=C(NCCN1CCCC1=O)C1CCC(=O)N(CCc2cccc(F)c2)C1 (stereo not drawn) | 5% | 4%[56.1 µM] | -18% | 11%
CCCc1cc(=O)[nH]c(SCC(=O)c2cc(C)n(CC(F)(F)F)c2C)n1 | 8% | 5% | . | -2%
O=C(Cc1ccc(F)cc1)OCC(=O)c1cc2ccccc2o1 | -10% | -4% | 0% | -15%
O=C(Cn1nnc(-c2ccc([N+](=O)[O-])cc2)n1)NNC(=O)c1ccccc1 | -6% | 7% | . | -12%
O=C(CNC(=O)c1ccccc1F)OCC(=O)N1CCCCC1 | 8% | 6% | 25µM* | 2%
C[C@]12C(=O)N(c3cccc(F)c3)C(=O)N1[C@@H]1c3ccccc3OC[C@@H]1[C@H]2c1ccccc1 | 12µM* | . | 1% | 21µM*
Cc1ccc2nc(-c3cccc(NC(=O)c4ccco4)c3)[nH]c2c1 | ? | 10% | -17% | -23%
COC(=O)CN1C(=S)N(Cc2ccccc2)C(=O)C1CC(=O)Nc1ccc(OC)cc1 (stereo not drawn) | 7% | -5% | 1% | 5%
CC(C)N(C(=O)CSc1ccc(S(=O)(=O)N2CCCCC2)cn1)c1ccccc1 | ? | 1%[56.1 µM] | 0% | 15µM*
CCOc1ccc(-c2nc(Cn3c(=O)cc(-c4ccccc4)c4c(C)nn(C)c43)c(C)o2)cc1 | -5% | 7% | -6% | 4%
Cc1c(Cl)cccc1NC(=O)NCc1cccnc1 | 1% | 1%[56.1 µM] | 2% | 13%
COC(=O)Cn1cnc2c(nnn2-c2ccc(F)cc2)c1=O | 2% | . | -3% | 9%
Cc1ccc([N+](=O)[O-])cc1Nc1nc(N2CCCC2)nc(N2CCCC2)n1 | ? | . | 0% | ?
CCOc1cccc(CC(=O)NCc2ccc3c(c2)CCN3C(=O)c2ccc(F)cc2)c1OCC | -14% | 3% | -2% | ?
Cc1ccccc1-n1nc(C(=O)c2cccs2)cc(-c2nc3ccccc3[nH]2)c1=N | 12µM* | 10% | 1% | 7.3µM*
CSC(=Nc1ccccc1)C(C#N)c1nc2ccccc2[nH]1 (stereo not drawn) | -4% | . | 1% | -12%
CCCCn1nnnc1C(c1ccccc1)N1CCN(C/C=C/c2ccccc2)CC1 (stereo not drawn) | ? | . | 0% | 16µM*
COc1cc(OC)c(NS(=O)(=O)c2cc(C(=O)OC(C)C(=O)NC3CC3)c(Cl)cc2Cl)cc1Cl (stereo not drawn) | 18µM* | 2% | -2% | 23µM*
COc1cccc2c(C)cc3nnc(SCC(=O)Nc4ccc(C)cc4)n3c12 | ? | 1% | -20% | ?
O=C(CSc1nnc(-c2ccc(Br)cc2)n1-c1ccccc1)c1ccccc1 | 7.3µM* | 1% | 1% | 4.1µM*
O=C(Cc1ccccc1)c1c[nH]c(C(=O)NCCCN2CCOCC2)c1 | 3% | 0% | . | 1%
CCCCN1C(=O)C(C(=O)OCC)CC2=C1CCCC2=O (stereo not drawn) | -2% | . | 1% | -7%
CCOC(=O)NNc1ccc2nonc2c1[N+](=O)[O-] | 6.5µM* | . | . | 2.9µM*
CCn1cc(C(=O)N[C@@H](CC(C)C)C(=O)NCCCn2ccnc2)c(=O)c2cc3c(cc21)OCO3 | -5% | 5% | -8% | 0%
SMILES | DT40 TDP1 CPT | TDP1 block | ClpP mod | TDP1 cell noCPT
CCN(Cc1ccncc1)C(=O)c1cc(COc2c(F)cccc2F)on1 | ? | 0% | -3% | -30%
O=C(Nc1cccc(-c2nc3ccccc3o2)c1)C(F)(F)F | 3.7µM* | 0%[12.3 µM] | -10% | 2.9µM*
COc1ccc(CCNC(=O)c2ccc(CS(=O)(=O)c3ccc(Cl)cc3)o2)cc1OC | 23µM* | 3% | -2% | 16µM*
CC(=O)Nc1nonc1-c1nc2ccccc2n1Cc1ccccc1 | ? | 8% | 18% | ?
CN(C)CC/C=C1\c2ccccc2Sc2cc(F)c(Cl)cc21 | 16µM* | . | -12% | 16µM*
COc1ccccc1C(=O)NCC(=O)NNC(=O)c1cccs1 | 1% | 0% | -2% | 0%
CC(C)CCNC(=O)C(c1ccncc1)N(Cc1cccs1)C(=O)Cn1nnc(-c2ccc(F)cc2)n1 (stereo not drawn) | 9.2µM* | 5% | -4% | ?
CC1CCN(c2ccc(-c3cccs3)nn2)CC1 | ? | . | -14% | 10µM*
CCN(CC)c1ccc2c(C)c(CN3CCOCC3)c(=O)oc2c1 | ? | -7% | 28µM* | ?
COc1ccc(/C=C2\CCC/C(=C\c3ccc(OC)c(OC)c3OC)C2=O)c(OC)c1OC | ? | . | 0% | 16µM*
O=C(Nc1ccccc1F)c1nc(S(=O)(=O)Cc2ccccc2F)ncc1Cl | 1.3µM* | -2% | 3% | 0.92µM*
COc1ccc(CN2C(=O)c3ccccc3C2c2nnnn2-c2ccc3c(c2)OCCO3)cc1OC (stereo not drawn) | 15µM* | . | 1% | 21µM*
CCCNC(=O)Nc1ccc2c(c1)N(C)C(=O)c1ccccc1S2 | -25% | -2% | -2% | ?
COc1cc2c(C(=O)N3CCN(c4ccccc4)CC3)c(C)oc2cc1Br | ? | 6% | -2% | 18µM*
COc1ccc(OCC(=O)Nc2cc3oc4ccccc4c3cc2OC)cc1 | 9% | 3% | 1% | -29%
Cc1cccc(N2CCN(C(=O)CCc3nc4ccccc4[nH]3)CC2C)c1 (stereo not drawn) | ? | 8% | -1% | ?
COC(=O)[C@@]12C[C@@H](CC(=O)NCc3cccc(C(F)(F)F)c3)C(=O)N(Cc3ccc4c(c3)OCO4)C1=CCC(C)(C)C2 | ? | . | -2% | 18µM*
COc1ccc(N(C)S(=O)(=O)c2cccc(C(=O)N3CCN(Cc4ccc5c(c4)OCO5)CC3)c2)cc1 | 23µM* | -3% | 1% | 18µM*
CCOC(=O)c1ccccc1NC(=O)N1CC(C)Oc2ccc(C)cc21 (stereo not drawn) | ? | 4% | -13% | ?
Cc1ccc(NC(=O)c2ccc(NC(=O)C3CCCC3)cc2)c(C)c1 | ? | . | -5% | ?
CC(C)CNC(=O)c1c(N)n(/N=C/c2cccnc2)c2nc3ccccc3nc12 | . | 7% | . | .

High-throughput results: PubChem BioAssay, National Center for Advancing Translational Sciences (NCATS)
